Inconclusive results are not listed. Activity calls are given as the source filed them. The call rests on the fitted dose curve; in most records, active means well fitted inhibition curve with a large enough effect; inconclusive means small, poorly fitted or top-dose-only effect; inactive means flat fitted curve, though single readings scatter. Where a SMILES comes first, the peptide text is derived from it. [ ]: non-standard residue; d: D form. Dolaproine = CO[C@@H]([C@@H]1CCCN1)[C@@H](C)C(=O)O; Dil = CC[C@H](C)[C@H](NC)[C@@H](CC(=O)O)OC; NMeV = CN[C@H](C(=O)O)C(C)C
Assay: Identification of antibody-drug conjugate (ADC) payloads which are substrates of ATP-binding cassette drug efflux transporters: ABCB1-HeLa-KB-3-1 cell line
Settings: KB-3-1 (HeLa derivative) viability, CellTiter-Glo, 48 h
Excerpt: Antibody-drug conjugates (ADCs) feature an antibody recognizing a specific protein joined to a potent toxic payload. Numerous antibody-drug conjugates have received FDA approval; however, clinical resistance arises. Resistance mechanisms include decreased expression or mutation of the antibody target, impaired payload release, or increased expression of ATP-binding cassette (ABC) efflux transporters associated with multidrug resistance. We therefore sought to characterize the interaction of ABC multidrug transporters with ADC payloads. We performed a high-throughput screen with 27 common ADC payloads using cells lines expressing ABC transporters P-glycoprotein (P-gp, encoded by ABCB1) or ABCG2 (encoded by ABCG2). Confirmatory assays were also performed using cells transfected to express P-gp, ABCG2, or MRP1 (encoded by ABCC1). Several commonly used ADC payloads were substrates of P-gp, including calicheamicin gamma1, monomethyl auristatin E, DM1, and DM4. All the pyrrolobenzodiazepines tested - SJG136, SGD-1882, SG2057, and SG3199 - were substrates of P-gp, ABCG2, and MRP1. […] These findings highlight the risk of transporter-mediated resistance with certain ADC payloads and underscore the importance of selecting payloads that evade ABC transporter recognition in future ADC development.
HEK-293 cells were transfected with empty vector (pcDNA) or vector containing the human ABCB1 (MDR-19), ABCG2 (R-5), or ABCC1 gene (MRP1) and were maintained in EMEM with 2 mg/mL G418 added to maintain transporter expression. The HeLa derivative KB-3-1 and the P-gp overexpressing KB-8-5-11 subline were maintained in DMEM; KB-8-5-11 additionally received 100 ng/mL colchicine. H460 parental cells were obtained from the Division of Cancer Treatment and Diagnosis Tumor Repository, National Cancer Institute at Frederick, MD and were cultured in RPMI. The ABCG2 expressing subline H460 MX20 was generated by selecting H460 cells in 20 nM mitoxantrone. Media in all cases was supplemented with 10% FBS and 1% penicillin-streptomycin. We explored 27 common ADC payloads, in two orthogonal, paired cell line sets-a drug selected and transfected set for each transporter--to identify substrates of the ABC transporters P-gp and ABCG2. Compounds were sourced from Levena Biopharma (San Diego, CA), Selleck Chem (Houston, TX), ChemieTek (Indianapolis, IN), or Microsource Discovery Systems (Gaylordsville, CT). Screening was performed as previously described. Briefly, cells were plated at a density of 500 cells/well in 1536 well plates with compounds added using a 1536-head pin tool (Kalypsys, San Diego CA). Cells were incubated with cytotoxic drugs and processed with CellTiter Glo reagent (Promega, Madison, WI) to determine viability after 48 hours. P-gp substrates were identified by comparing compound activity between paired sets of low-expressing (sensitive) and over-expressing (resistant) cell lines.

| Compound | Potency |
| --- | --- |
| CCN(C(C)=O)[C@H]1CO[C@@H](O[C@H]2[C@H](O[C@H]3C#C/C=C\C#C[C@]4(O)CC(=O)C(NC(=O)OC)=C3/C4=C\CSSSC)O[C@H](C)[C@@H](NO[C@H]3C[C@H](O)[C@H](SC(=O)c4c(C)c(I)c(O[C@@H]5O[C@@H](C)[C@H](O)[C@@H](OC)[C@H]5O)c(OC)c4OC)[C@@H](C)O3)[C@@H]2O)C[C@@H]1OC | 8.4 nM (active) |
| CC[C@]1(O)CC2CN(CCc3c([nH]c4ccccc34)[C@@](C(=O)OC)(c3cc4c(cc3OC)N(C)[C@H]3[C@@](O)(C(=O)OC)[C@H](OC(C)=O)[C@]5(CC)C=CCN6CC[C@]43[C@@H]65)C2)C1 (some centres undefined) | 6.7 nM (active) |
| CC(C)(C)OC(=O)Nc1ccc2[nH]c(C(=O)N3C[C@@H](CCl)c4c3cc(O)c3ccccc43)cc2c1 | 5.9 nM (active) |
| CN(C)CCOc1ccc2[nH]c(C(=O)N3C[C@@H](CCl)c4c3cc(O)c3ccccc43)cc2c1 | 0.3 nM (active) |
| COc1cccc2c1C(=O)c1c(O)c3c(c(O)c1C2=O)C[C@@](O)(C(=O)CO)C[C@@H]3O[C@H]1C[C@H]2[C@H](O[C@@H]3[C@@H](OC)OCCN32)[C@H](C)O1 | 0.3 nM (active) |
| CC[C@H](C)[C@@H]([C@H](N)CC(=O)N1CCC[C@H]1[C@H](OC)[C@@H](C)C(=O)N[C@@H](Cc1ccccc1)c1nccs1)N(C)C(=O)[C@@H](NC(=O)[C@H](C(C)C)N(C)C)C(C)C | 0.0748 nM (active) |
| COc1cc2cc(c1Cl)N(C)C(=O)C[C@H](O)[C@]1(C)O[C@H]1[C@H](C)C1C[C@@](O)(NC(=O)O1)[C@H](OC)/C=C/C=C(\C)C2 | 4720 nM (active) |
| COC(=O)c1cc2c3c(cc(O)c2[nH]1)N(C(=O)c1cc2cc(OC)c(OC)c(OC)c2[nH]1)CC3CCl (centres undefined) | 0.5 nM (active) |
| CCc1c2c(nc3ccc(O)cc13)-c1cc3c(c(=O)n1C2)COC(=O)[C@]3(O)CC | 472 nM (active) |
| COc1ccc(C2=CN3C(=O)c4cc(OC)c(OCCCOc5cc6c(cc5OC)C(=O)N5C=C(c7ccc(N)cc7)C[C@@H]5C=N6)cc4N=C[C@H]3C2)cc1 | 52.9 nM (active) |
| CCN[C@H]1CO[C@@H](O[C@H]2[C@H](O[C@H]3C#C/C=C\C#C[C@]4(O)CC(=O)C(NC(=O)OC)=C3/C4=C\CSSSC)O[C@H](C)[C@@H](NO[C@H]3C[C@H](O)[C@H](SC(=O)c4c(C)c(I)c(O[C@@H]5O[C@@H](C)[C@H](O)[C@@H](OC)[C@H]5O)c(OC)c4OC)[C@@H](C)O3)[C@@H]2O)C[C@@H]1OC | 1.3 nM (active) |
| CC[C@H](C)[C@@H]([C@@H](CC(=O)N1CCC[C@H]1[C@H](OC)[C@@H](C)C(=O)N[C@@H](Cc1ccccc1)C(=O)O)OC)N(C)C(=O)[C@@H](NC(=O)[C@@H](NC)C(C)C)C(C)C (H-[NMeV]V[Dil][Dolaproine]F-OH) | 66.6 nM (active) |
| COc1cccc2c1C(=O)c1c(O)c3c(c(O)c1C2=O)C[C@@](O)(C(=O)CO)C[C@@H]3O[C@H]1C[C@H](N)[C@H](O)[C@H](C)O1 | 236 nM (active) |
| CC[C@H](C)[C@@H]([C@H](N)CC(=O)N1CCC[C@H]1[C@H](OC)[C@@H](C)C(=O)N[C@@H](Cc1ccccc1)c1nccs1)N(C)C(=O)[C@@H](NC(=O)[C@@H](NC)C(C)C)C(C)C | 0.1 nM (active) |
